# According to the supplement of paper PMC3334620:
# Whole data set: some 33,000 sequences, median “E-score (-0.5 to 0.5)” near -0.021, cut for the highest 2% near 0.32. The sample holds the highest values, similar sequences and a random draw of the others, so the mix is not that of the screen.
# Biological target: T1, Zap1 (UniProt P47043)
# T1 sequence: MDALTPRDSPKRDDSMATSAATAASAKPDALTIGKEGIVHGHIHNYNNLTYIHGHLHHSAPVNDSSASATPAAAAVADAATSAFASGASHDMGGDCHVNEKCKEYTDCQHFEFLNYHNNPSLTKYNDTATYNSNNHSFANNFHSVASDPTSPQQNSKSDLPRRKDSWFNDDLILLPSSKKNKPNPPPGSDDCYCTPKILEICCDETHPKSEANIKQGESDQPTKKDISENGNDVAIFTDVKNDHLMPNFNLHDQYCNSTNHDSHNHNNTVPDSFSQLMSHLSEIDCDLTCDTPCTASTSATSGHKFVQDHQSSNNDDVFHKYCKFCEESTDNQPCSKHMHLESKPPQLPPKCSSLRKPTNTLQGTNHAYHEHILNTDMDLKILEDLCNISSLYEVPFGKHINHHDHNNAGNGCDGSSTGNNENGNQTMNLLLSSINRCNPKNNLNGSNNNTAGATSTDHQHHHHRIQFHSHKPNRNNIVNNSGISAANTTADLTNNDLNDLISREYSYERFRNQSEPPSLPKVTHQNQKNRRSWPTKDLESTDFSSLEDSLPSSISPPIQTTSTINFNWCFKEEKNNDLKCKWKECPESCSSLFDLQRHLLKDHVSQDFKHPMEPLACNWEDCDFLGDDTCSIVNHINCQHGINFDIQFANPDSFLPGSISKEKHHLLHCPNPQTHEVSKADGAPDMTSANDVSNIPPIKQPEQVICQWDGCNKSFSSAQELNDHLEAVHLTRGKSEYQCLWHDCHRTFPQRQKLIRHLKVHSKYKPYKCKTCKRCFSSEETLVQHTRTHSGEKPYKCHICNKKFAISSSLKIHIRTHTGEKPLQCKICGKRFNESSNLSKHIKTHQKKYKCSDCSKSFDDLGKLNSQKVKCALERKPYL
# Test: PBM E-score (8-mer binding enrichment) (E-score (-0.5 to 0.5)); higher = stronger / more preferred TF binding
# Details: protein concentration: 200 nM; construct: GST-full length
# Experimental: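 Universal 'all 10-mer' protein binding microarrays (Agilent AMADID 015681) probed with GST-tagged S. cerevisiae TFs (full-length or DBD) made by in vitro transcription/translation (PURExpress), about 100-200 nM. Bound TF was detected with fluorescent anti-GST. Each ungapped 8-mer (which stands for itself and its reverse complement) is scored by the PBM enrichment score (E-score), a modified Wilcoxon-Mann-Whitney statistic from -0.5 to +0.5, computed with the Universal PBM Analysis Suite. Scale: above 0.35 generally sequence-specific binding.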
row,Sequence,PBM E-score
1,ACGGGTTC,0.0245
2,CAACCAAA,0.213
3,CTGGGTTA,0.369
4,AACGCTTC,-0.128
5,GCGTACCA,0.0288
6,GGGGCTTA,-0.25
7,GCGTTGAC,-0.0667
8,AGCGGTTA,0.405
9,GACCATAA,0.287
10,CTTAATCC,-0.131
11,GGTTAACC,0.427
12,GCCCCACC,0.283
13,TAAGACTA,-0.0191
14,ACTCTTGA,-0.00751
15,GTGGTTAA,0.406
16,AAAAACTA,0.175
17,GAGCACGA,-0.0755
18,AGAGGGTA,0.29
19,ACCATAAC,0.399
20,AAAACCGA,0.0886
21,CCCCTACA,-0.0402
22,CATTAACA,0.0919
23,GAGTGACC,0.239
24,CTTACTTC,0.00964
25,ATATAACA,0.176

row,Sequence,PBM E-score
1,ACGGTAAG,0.016
2,CGGTAGTA,0.107
3,CAACCTAA,0.203
4,CCGGGTCA,0.316
5,GCGGTACA,0.13
6,ATCCTTAG,-0.192
7,GGTGAACA,-0.231
8,ACCATAAG,0.0852
9,ATGGCCAT,0.332
10,CACCGGTA,0.188
11,AACTACCT,0.286
12,GGGGTCAA,0.266
13,GGAGCGAC,-0.122
14,ATAACCAC,0.46
15,CCGAAGCA,-0.176
16,TACCACTA,0.179
17,GAGAATAA,0.0442
18,AGGTACCT,0.443
19,TGGTCACA,0.231
20,CGTCTAGC,-0.21
21,ACGATGGG,-0.169
22,AAATAACC,0.42
23,ACTCATGA,-0.0211
24,AAGACCGC,0.0669
25,GTTCAAAA,0.0198

row,Sequence,PBM E-score
1,GGTGGTAA,0.274
2,AAGGGTGT,0.316
3,GACCCCAA,0.172
4,GAATAAGC,-0.182
5,CGGGTTGC,0.18
6,GTCGCGAC,0.357
7,AGTAACTA,0.219
8,CTTCAAAA,0.0592
9,GATAACGA,0.00419
10,TTCTTAAA,-0.028
11,AGACAATA,0.0476
12,CCTATAGC,-0.0148
13,TAACCAAA,0.386
14,TAAGGTGA,0.155
15,ATGGGTTG,0.234
16,AACCCTCA,0.383
17,AGCACCCA,-0.0894
18,CCTTGTTA,0.12
19,CCTGACCG,0.0354
20,AGGGTATC,0.364
21,CGGTTACG,0.401
22,CCCAACCC,0.163
23,CTCAACCC,0.201
24,GAGGGGTA,0.245
25,GAGGTTGA,-0.00385

row,Sequence,PBM E-score
1,ACAAAGGG,0.0567
2,ATATGATA,0.348
3,CCTCGACC,-0.056
4,AAGGTACT,0.33
5,CCACAAAG,0.34
6,AGGTTGTG,0.349
7,ATAGGTGA,0.0727
8,ACAGGGGG,-0.225
9,CCCTAGGG,0.41
10,CCTTCATA,0.102
11,AGCCTGTG,-0.29
12,CCCCCTAG,-0.343
13,CCGACCTC,-0.0902
14,TAGTACCA,0.163
15,AAGGTCCC,0.152
16,CCAACTGC,-0.165
17,ACACCTAA,0.0902
18,CGACGCTC,0.0879
19,CGAAGTCG,0.0486
20,GAGACCAC,0.15
21,ATCTTAAC,0.142
22,CATGACGC,-0.108
23,CGTGACGC,-0.134
24,ACCCCTAG,0.341
25,GAGAGAGC,-0.261

row,Sequence,PBM E-score
1,CCGATAGC,-0.225
2,CAGGTTAA,0.325
3,CGTCTCTA,-0.19
4,ACCCTCGG,0.329
5,CACCCACC,0.194
6,CAGGTCAC,0.195
7,TAAACCGA,-0.0627
8,AAACTTAT,0.19
9,CAAAGTGC,-0.0833
10,GTAGGGTA,0.429
11,AATGGGCG,-0.204
12,AAATGAAA,0.23
13,AAGATAGC,-0.144
14,GCAGGCTA,-0.25
15,AACCAACA,0.254
16,AGCAAGCG,-0.192
17,ATCGGTTC,0.0913
18,ACAAGGGC,-0.137
19,AGCCGCTC,-0.0957
20,TAACCCGA,0.345
21,CTTAACGA,-0.00709
22,GAAGATGA,0.0533
23,GGAACAAA,0.111
24,CTAGCGAA,-0.221
25,AGCGCCAG,-0.256

row,Sequence,PBM E-score
1,GAAAAGAC,0.0296
2,GCCACACA,-0.0586
3,TGGTACCA,0.357
4,CGCTAGCC,-0.373
5,CGGTCACA,0.163
6,AACCTTGG,0.274
7,AGAAGGTA,0.286
8,GGGGCCTA,-0.136
9,CGGTACCC,0.414
10,GCTGTTAC,-0.104
11,ATTCTCTC,-0.0801
12,CGATCTGA,-0.0395
13,AATCCAAC,-0.0925
14,ACCCGTAA,0.333
15,GGGTAACC,0.46
16,TCGCCACA,-0.04
17,AGGTGACC,0.393
18,ACAGTAGG,-0.209
19,TAGCAAAA,0.0555
20,TCTAGGCA,-0.0489
21,GCCATAAC,0.12
22,AACAGTCT,-0.14
23,AGCGCATG,-0.227
24,AATTCCGT,-0.0101
25,CCCATCTA,-0.0762

row,Sequence,PBM E-score
1,GGAGTTAC,0.137
2,AGTGGAAG,-0.204
3,GCCAGCAC,-0.171
4,CGATGCCG,-0.11
5,CACGATCC,0.141
6,AGCCTTTC,-0.185
7,ATGGGCGG,-0.125
8,GGGTGACC,0.385
9,CGAGAAAC,0.0891
10,AAGGGCGC,0.0237
11,CAGATTAA,0.118
12,GGTTAAAC,0.356
13,CAACCCCC,-0.212
14,GTACCCTA,0.413
15,ACCCCTAA,0.278
16,AGGTACCA,0.347
17,GAATGACA,-0.0394
18,GACCTGAA,0.132
19,CGGGTATC,0.252
20,CGAACCTA,0.00467
21,GGTAGACA,-0.0227
22,CGAGGTCA,0.357
